In PubChem BioAssay AID2677 (National Center for Advancing Translational Sciences (NCATS), 2010):
Some of the results follow. Records with an inconclusive call do not appear. The source made the active and inactive calls. Calls follow the shape of the dose curve; as a rule, active = well fitted inhibition curve with a large enough effect; inconclusive = small, poorly fitted or top-dose-only effect; inactive = no such curve, though single readings can be large or run the other way.

Target: Lysine-specific demethylase 4E (Homo sapiens) (UniProt B2RXH2)
Sequence (B2RXH2 1-337 limits assumed): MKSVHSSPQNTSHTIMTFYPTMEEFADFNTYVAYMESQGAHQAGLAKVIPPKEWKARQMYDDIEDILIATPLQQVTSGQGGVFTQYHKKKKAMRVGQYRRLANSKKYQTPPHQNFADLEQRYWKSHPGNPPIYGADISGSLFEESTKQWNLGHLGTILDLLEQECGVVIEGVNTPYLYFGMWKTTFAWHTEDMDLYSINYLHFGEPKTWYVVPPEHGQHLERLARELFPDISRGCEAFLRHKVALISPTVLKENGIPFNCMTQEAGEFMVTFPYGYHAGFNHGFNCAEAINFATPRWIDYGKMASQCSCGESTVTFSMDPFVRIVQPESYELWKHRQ
Assay: Confirmation qHTS Assay for Inhibitors of Human Jumonji Domain Containing 2E (JMJD2E)
Conditions: Recombinant JMJD2E, FDH-coupled NADH fluorescence (FDH is formaldehyde dehydrogenase)
From the text: The fine interplay among methylation states of several lysine residues on the tails of histone proteins is a major determinant of the transcriptional state of the associated DNA coding regions and is commonly referred to as the histone code. Histone lysine demethylases catalyze the removal of methyl groups from methylated lysine sidechains on histones H3 and H4, thus antagonizing the reactions catalyzed by histone lysine methyltransferases. […] In search for novel inhibitors of JMJD2E demethylase, a member of the largest set of histone demethylases belonging to the Fe(II) and 2-oxoglutarate oxygenase (2OG) superfamily, we performed a quantitative high-throughput screen (Inglese 2006) by using an assay which utilizes a trimethylated peptide substrate corresponding to a fragment of histone H3 (sequence ARKme3STGGK) with detection of the formaldehyde co-product in real time by a formaldehyde dehydrogenase (FDH) coupled reaction. FDH catalyzes oxidation of formaldehyde to formic acid with the concomitant reduction of the non-fluorescent beta-nicotinamide adenine dinucleotide hydrate (NAD+) cofactor to the fluorescent NADH co-product. References: Inglese, J., Auld, D., Jadhav, A., Johnson, R., Simeonov, A., Yasgar, A., Zheng, W. and Austin, C. Proc Natl Acad Sci USA 2006, 103, 11473-11478. N. R. Rose, S. S. Ng, J. Mecinovic, B. M. Lienard, S. H. Bello, Z. Sun, M. A. McDonough, U. Oppermann and C. J. Schofield, J Med Chem, 2008, 51, 7053-7056. Sakurai, M., Rose, N., Schultz, L., Quinn, A., Jadhav, A., Ng, S., Oppermann, U., Schofield, C.J. and Simeonov, A. Mol BioSystems 2009, in press. S. Michael, D. Auld, C. Klumpp, A. Jadhav, W. Zheng, N. Thorne, C. Austin, J. Inglese and A. Simeonov, Assay Drug Dev Technol, 2008, 6, 637-657. Assay Provider: Structural Genomics Consortium [SGC] Screening Center PI: Austin, C.P. Screening Center: NIH Chemical Genomics Center [NCGC]
Reagents and Controls: Ferrous ammonium sulfate, (+)-sodium L-ascorbate, beta-nicotinamide adenine dinucleotide hydrate (NAD+), Tween-20, formaldehyde dehydrogenase from P. putida (FDH), and disodium 2-oxoglutarate were from Sigma (St. Louis, MO). Black solid-bottom 384-well or 1,536-well assay plates were from Greiner Bio-One (Monroe, NC). Enzyme was supplied by Prof. Udo Oppermann, SGC-Oxford. […] The trimethylated histone peptide substrate ARK(me3)STGGK was synthesized and HPLC-purified by the Tufts University Core Facility (Boston, MA). Substrate solution (Sakurai 2009) contained 50 uM ARK(me3)STGGK, 0.00025 U/uL FDH, 50 uM 2-oxoglutarate, 250 uM NAD+, 1 mM ascorbate, and 10 uM ferrous ammonium sulfate. Controls and plate map: Buffer (150 mM HEPES pH 7.5 containing 0.01% Tween-20) in columns 3 and 4 as negative control (no enzyme) and 100 nM JMJD2E final concentration in columns 1,2, and 5-48. Assay Steps: Enzyme and buffer solutions (3 uL) were dispensed into a 1,536-well Greiner black solid-bottom assay plate. The library compounds (23 nL) were transferred using a Kalypsys pintool equipped with 1,536-pin array. The plate was incubated at room temperature (15 min), and then a 1 uL aliquot of substrate solution was added to initiate the reaction. The plate was transferred to ViewLux imager where an initial reading using standard UV optics (Ex 340 nm, Em 450 nm) was obtained. The plate was then removed from the reader, incubated for 30 minutes at room temperature, and returned to the reader for a second fluorescence reading. A fully automated robotic screening system (Kalypsys Inc, San diego, CA) was used to perform the above steps as described previously (Michael 2008). Compound plates containing DMSO as a vehicle-only control were included at regular interval throughout the screen to monitor any systematic trend in the assay signal associated with reagent dispenser variation or decreases in enzyme specific activity. For activity calculations, percent values were computed as the difference in fluorescence intensity between last and first time points. […]

Potency, active:
O=C1CC(Sc2ncn[nH]2)C(=O)N1c1ccccc1 (stereo unspecified) 7.08 µM, Oc1cccc2cc(-c3ccncc3)cnc12 18.2 µM, Cc1ccc(N2C(=O)CC(Sc3ncn[nH]3)C2=O)cc1 (stereo unspecified) 5.01 µM, Nc1ccc(Nc2cc(O)c3ncccc3c2)cc1 28.2 µM, Oc1ccc(/C=C/c2c(F)cccc2F)c2cccnc12 9.13 µM, Oc1c(CN2CCCC2)cc(COCc2ccccc2)c2cccnc12 5.01 µM
